Compounds with a hit are over-represented: about 3.4% of the library has one in this group of screens.
Mcl1 Bid PPI = disrupts binding of human Mcl-1 to Bid peptide; inhibition, % at 21.7 µM; AID 1021; 220,000 tested, 0.97% active; Q07820; TR-FRET Mcl-1/Bid-Dy647 peptide binding, 1536-well;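 active means compounds that cut the binding signal by more than half at the single screening dose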;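 further: His-tagged Mcl-1 with europium anti-His antibody binding Bid BH3 peptide; 0% = Mcl-1 plus peptide wells and 100% = peptide-only wells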
14-3-3 Bad inh = disrupts binding of bovine 14-3-3 zeta to phospho-Bad peptide; 220,000 tested, 0.71% active; TR-FRET 14-3-3zeta/Dy647-pBad peptide displacement, 1 h; AID 781; P63103; inhibition, % at 21.7 µM;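 active means inhibition above about 70%, limit read from the data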;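 further: 0% = full 14-3-3 plus peptide FRET controls and 100% = background without 14-3-3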
Bim-Mcl-1 = inhibitors of Bim-Mcl-1 interaction, human. Bead-based flow cytometry, Bim peptide-Mcl-1 binding. 190,000 tested, 0.1% active. Q07820. inhibition, % at 10 µM; in the data active means inhibition above about 40%;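 further: 0% = no compound tracer wells and 100% = peptide blocker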
Mcl1-Noxa inh = Mcl-1/Noxa interaction inhibition; Q07820; TR-FRET Mcl-1/Noxa peptide binding, 2 h; inhibition, % at 21.7 µM; 220,000 tested, 1.5% active; AID 1022;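 active means compounds that cut the protein-peptide binding signal by more than 50% relative to plate controls in a single-dose test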;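 further: His-tagged Mcl-1 with rhodamine Noxa BH3 peptide and terbium anti-His antibody; 0% = Mcl-1 plus Noxa peptide wells and 100% = peptide-only wells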
NCF1 inh = p47phox (human) inhibition; p47phox/p22phox peptide binding, fluorescence polarization, 2 h; inhibition, % at 24.7 µM; 220,000 tested, 0.53% active; AID 1274;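 further: 0% = p47phox with labelled peptide and 100% = labelled peptide alone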
Target sequence (P14598 whole entry, looked up): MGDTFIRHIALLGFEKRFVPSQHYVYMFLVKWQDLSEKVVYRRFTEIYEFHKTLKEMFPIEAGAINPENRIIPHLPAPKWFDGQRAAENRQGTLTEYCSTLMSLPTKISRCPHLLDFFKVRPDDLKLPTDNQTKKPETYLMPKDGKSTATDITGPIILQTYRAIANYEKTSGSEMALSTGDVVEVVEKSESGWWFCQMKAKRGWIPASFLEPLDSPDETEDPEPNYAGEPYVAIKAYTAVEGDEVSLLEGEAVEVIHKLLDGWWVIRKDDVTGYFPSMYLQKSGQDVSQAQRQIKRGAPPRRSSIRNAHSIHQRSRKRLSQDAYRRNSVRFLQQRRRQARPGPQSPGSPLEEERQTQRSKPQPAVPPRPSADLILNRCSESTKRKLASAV
eIF4E-4G inh = inhibitors of eIF4E and eIF4G interaction in translation initiation. TR-FRET eIF4E-eIF4GI(517-606) binding, 2 h. inhibition, % at 21.7 µM. 220,000 tested, 0.37% active. AID 782;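 further: 0% = full FRET control wells and 100% = background wells lacking eIF4GI fragment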
The depositor's hits bear a star; [ ] = dose if it differs, or a comment.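 How the source made its calls, unless noted: active means inhibition above about 30% (limit read from the data); inactive means the rest.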

C/C=C(\C)C(=O)Nc1cccc(C2=NOC3(C2)C[C@H](C(N)=O)N(C(=O)C(c2ccccc2)c2ccccc2)C3)c1 (stereo not given in full) was read as Mcl1 Bid PPI -44.7, 14-3-3 Bad inh -0.5, Mcl1-Noxa inh -3.8, NCF1 inh -4.9 and eIF4E-4G inh 1.5.
`Oc1ccccc1Nc1nc(NCc2ccccc2)c2ccccc2n1` gave Mcl1 Bid PPI -20.0, 14-3-3 Bad inh -6.9, Bim-Mcl-1 -4.0, Mcl1-Noxa inh 59.1*, NCF1 inh -14.2 and eIF4E-4G inh 0.6.
For Cc1ccc(S(=O)(=O)NCC(=O)OCC(=O)Nc2ncc(Cl)cc2Cl)cc1 the results were Mcl1 Bid PPI -19.5, 14-3-3 Bad inh 0.1, Bim-Mcl-1 -3.0, Mcl1-Noxa inh 28.4, NCF1 inh -7.9 and eIF4E-4G inh 4.9.
CN1C(=O)CS/C1=N\NC(=O)COc1cccc2cccnc12 was read as Mcl1 Bid PPI -16.3, 14-3-3 Bad inh -14.4, Bim-Mcl-1 0.0, Mcl1-Noxa inh 4.1, NCF1 inh 1.9 and eIF4E-4G inh 5.1.
For COc1ccc(-c2nn(CCC(=O)O)cc2CCC(=O)O)cc1 the results were Mcl1 Bid PPI -8.8, 14-3-3 Bad inh 11.5, Bim-Mcl-1 8.0, NCF1 inh -10.1 and eIF4E-4G inh 5.0.
For CN(C1CCCCC1)S(=O)(=O)c1ccc2c(c1)c(=O)c(C(=O)NCCCN1CCCC1)cn2C the results were Mcl1 Bid PPI 18.2, 14-3-3 Bad inh 7.4, Bim-Mcl-1 1.0, Mcl1-Noxa inh 23.0, NCF1 inh -2.0 and eIF4E-4G inh 2.1.
Cc1ccnc(NC(=O)c2ccc(S(=O)(=O)c3ccccc3)cc2)c1 was read as Mcl1 Bid PPI -35.0, 14-3-3 Bad inh -8.4, Bim-Mcl-1 0.0, Mcl1-Noxa inh 3.7, NCF1 inh -2.0 and eIF4E-4G inh -2.3.
Screening Cc1ccc2c(Cl)cc(Cl)c(OCC(=O)NC(=O)NCc3ccco3)c2n1 returned Mcl1 Bid PPI -34.5, 14-3-3 Bad inh -7.5, Bim-Mcl-1 0.0, Mcl1-Noxa inh 0.2, NCF1 inh -14.2 and eIF4E-4G inh -8.6.
O=C(N/N=C/c1cccc([N+](=O)[O-])c1)c1ccccc1-n1cccc1 was read as Mcl1 Bid PPI -16.6, 14-3-3 Bad inh 4.9, Bim-Mcl-1 -1.0, Mcl1-Noxa inh 3.9, NCF1 inh -21.2 and eIF4E-4G inh 0.5.
Screening COc1ccc(-c2cn[nH]c2-c2ccc(OCc3ccc([N+](=O)[O-])cc3)cc2O)cc1 returned Mcl1 Bid PPI -3.9, 14-3-3 Bad inh 0.1, Bim-Mcl-1 2.0, Mcl1-Noxa inh -6.1, NCF1 inh 34.9* and eIF4E-4G inh 5.9.
`Oc1ccc(-c2nc3ccccc3s2)c(O)c1` gave Mcl1 Bid PPI 3.7, 14-3-3 Bad inh 7.6, Mcl1-Noxa inh 37.4, NCF1 inh -20.2 and eIF4E-4G inh 0.7.
CCN(CC)S(=O)(=O)c1ccc(N2CCOCC2)c(NC(=O)c2c3c(nc4ccccc24)CCC3)c1 was read as Mcl1 Bid PPI 19.7, 14-3-3 Bad inh -5.4, Bim-Mcl-1 -2.0, Mcl1-Noxa inh 91.0*, NCF1 inh 14.2 and eIF4E-4G inh 12.6.
O=C(/C=C/Nc1ccc(F)c(Cl)c1)c1ccco1 was read as Mcl1 Bid PPI -49.0, 14-3-3 Bad inh -1.6, Bim-Mcl-1 0.0, Mcl1-Noxa inh -6.4, NCF1 inh -13.1 and eIF4E-4G inh 0.4.
`COc1ccc(-n2c(SCc3ccc([N+](=O)[O-])cc3)nnc2-c2ccc(C)cc2)cc1` gave Mcl1 Bid PPI 2.5, 14-3-3 Bad inh 91.5*[fluorescence artefact?], Bim-Mcl-1 10.0, Mcl1-Noxa inh 24.8, NCF1 inh -6.3 and eIF4E-4G inh 1.2.
CC1CCc2nn(CC(=O)Nc3ccc(F)cc3F)cc2C1 (stereo not given) was read as Mcl1 Bid PPI -5.0, 14-3-3 Bad inh -3.0, Bim-Mcl-1 -4.0, Mcl1-Noxa inh -0.7, NCF1 inh 3.8 and eIF4E-4G inh 0.2.
For CCOC(=O)Cn1c(=O)oc2cc(S(=O)(=O)Nc3ccc(N(CC)CC)cc3C)ccc21 the results were Mcl1 Bid PPI -11.5, 14-3-3 Bad inh -2.9, Bim-Mcl-1 -2.0, Mcl1-Noxa inh 53.9*, NCF1 inh -4.1 and eIF4E-4G inh 6.3.
For CC(=O)NC1=C(NC2CCS(=O)(=O)C2)C(=O)c2ccccc2C1=O (stereo not given) the results were Mcl1 Bid PPI -16.3, 14-3-3 Bad inh -4.7, Bim-Mcl-1 3.0, Mcl1-Noxa inh 94.3*, NCF1 inh 3.1 and eIF4E-4G inh -1.5.
Screening Cc1ccc(Cn2c(SCC(=O)N/N=C/c3ccc(C)o3)nc3ccccc32)cc1 returned Mcl1 Bid PPI 52.2*, 14-3-3 Bad inh 11.2, Bim-Mcl-1 -2.0, Mcl1-Noxa inh 23.2, NCF1 inh -3.0 and eIF4E-4G inh -24.9.

Screens from PubChem.
